Results on 40 compounds are retold here after PubChem BioAssay (EPA / NIEHS).

The source made the active and inactive calls. The calls were made as follows: active = hit-call score of the fitted dose curve at least 0.9, where 1 is the maximum; inactive = score below 0.9.

This assay in a line: ATG_EGR_CIS: Attagene CIS-FACTORIAL HepG2 Assay for human Early Growth Response 1 (EGR1) (AID 2282938). To be noted: HepG2 Attagene CIS-FACTORIAL EGR reporter mRNA; actives raise or lower the signal. On the procedure:
ATG_CIS is a cell-based, multiplexed-readout assay that uses HepG2, a human liver cell line, with measurements taken at 24 hours after chemical dosing in a 24-well plate.ATG_EGR_CIS is one of 52 assay component(s) measured or calculated from the ATG_CIS assay. It is designed to make measurements of mRNA induction, a form of inducible reporter, as detected with fluorescence intensity signals by Reverse transcription polymerase chain reaction (RT-PCR) and Capillary electrophoresis technology.Data from the assay component ATG_EGR_CIS was analyzed into 1 assay endpoint. This assay endpoint, ATG_EGR_CIS, was analyzed with bidirectional fitting relative to DMSO as the negative control and baseline of activity. Using a type of inducible reporter, measures of mRNA for gain or loss-of-signal activity can be used to understand the reporter gene at the transcription factor-level as they relate to the gene EGR1. Furthermore, this assay endpoint can be referred to as a primary readout, because this assay has produced multiple assay endpoints where this one serves a reporter gene function. To generalize the intended target to other relatable targets, this assay endpoint is annotated to the dna binding intended target family, where the subfamily is zinc finger.
Human liver HepG2 cells are transiently transfected with multiple reporter transcription units (MRTUs) in 6-well plates using FuGene 6 reagent (Roche; 3 ml FuGene/1 mg DNA). The MRTU constructs are regulated by a cis-regulating element (promoter). […] A major difference between the CIS and TRANS system is that in CIS activities of endogenous TFs are measured, whereas the TRANS assay evaluates changes in activities of exogenous, chimeric NR-Gal4 proteins. […] At the end of 24 hour incubation, total RNA was isolated using TriZol reagent (Invitrogen). The isolated RNA is then reverse-transcribed using oligo(dT) primer and Mo-MLV reverse transcriptase (Invitrogen) with DNAse I (Ambion) treatment for 30 min. The one-tenth of the produced cDNA was amplified by PCR using Taq DNA polymerase (Invitrogen) and two reporter sequence-specific primers. The PCR products were fluorescently labeled by primer extension with 6-arboxyfluorescein (6-FAM) 5'-labeled reporter sequence-specific primer (2 min at 95 C, 20 s at 68 C and 10 min at 72 C) and these products were digested with 5U of HpaI (New England Biolabs) for 2h at 37 C. The fragments were purified using Qiaquick PCR columns (Qiagen), analyzed on an ABI 3130xL genetic analyzer (Applied Biosystems) with peak positions identified by using a set of X-rhodamine (ROX)-labeled MapMarker1000 molecular weight standards (BioVentures). The raw capillary electrophoresis data was processed using Attagraph software (Attagene).
Consider `Nc1c(Cl)c(Cl)nc(C(=O)O)c1Cl`, for which the compound was classed as inactive.

Take `CS(=O)(=O)c1cc(C(F)(F)F)ccc1C(=O)c1cnoc1C1CC1`: the compound was called inactive.

As for `CCSC(=O)N1CCCCCC1`, the call was inactive.

Take `C=CCOC(=O)C(C)(C)OC(=O)c1cc(-n2c(=O)cc(C(F)(F)F)n(C)c2=O)ccc1Cl`: the outcome was inactive.

Consider `CC(C)Oc1cccc(NC(=O)c2ccccc2C(F)(F)F)c1`, for which the outcome was inactive.

On to `COc1ccc(-c2ccccc2)cc1NNC(=O)OC(C)C`, for which the outcome was inactive.

For `N#Cc1c(Cl)cccc1Cl`, the result was inactive.

Consider `CC(C)(C)C(=O)C(Oc1ccc(Cl)cc1)n1cncn1` (stereo not given), for which the compound was classed as inactive.

Consider `CCN(CC)C(=O)C(C)Oc1cccc2ccccc12` (stereo not given), for which the compound was classed as inactive.

Regarding `CCC(C)n1c(=O)[nH]c(C)c(Br)c1=O` (stereo not given), the call was inactive.

On to `CC(C)N1C(=O)N(c2ccccc2)CSC1=NC(C)(C)C`, for which the compound was classed as inactive.

Turning to `OC(c1ccc(Cl)cc1)(c1ccc(Cl)cc1)C(Cl)(Cl)Cl`, the compound was classed as inactive.

For the compound `N#Cc1c[nH]cc1-c1cccc2c1OC(F)(F)O2`, the call was inactive.

On to `Cn1c(-c2ccccc2)cc(-c2ccccc2)[n+]1C`, for which the outcome was inactive.

Consider `Clc1nc(Cl)nc(Nc2ccccc2Cl)n1`, for which the outcome was inactive.

On to `O=C(O)c1c(Cl)ccc2cc(Cl)cnc12`, for which the outcome was inactive.

Regarding `CCOc1nc(F)cc2nc(S(=O)(=O)Nc3c(Cl)cccc3Cl)nn12`, the result was inactive.

On to `C=C(C)CN(CC)c1c([N+](=O)[O-])cc(C(F)(F)F)cc1[N+](=O)[O-]`, for which the outcome was inactive.

`CC(C)N1C(=O)c2ccccc2NS1(=O)=O`: the result was inactive.

Take `CCCC(=NOCC)C1=C(O)CC(CC(C)SCC)CC1=O` (stereo not given): the compound was classed as inactive.

On to `Cc1c(COC(=O)[C@@H]2[C@H](/C=C(\Cl)C(F)(F)F)C2(C)C)cccc1-c1ccccc1`, for which the compound was called inactive.

On to `COC(=O)NS(=O)(=O)c1ccc(N)cc1`, for which the result was inactive.

On to `Cc1nc(N(C)C)nc(OC(=O)N(C)C)c1C`, for which the compound was classed as inactive.

For the compound `CSC(=O)c1c(C(F)F)nc(C(F)(F)F)c(C(=O)SC)c1CC(C)C`, the compound was called inactive.

For the compound `CCOP(=S)(OCC)Oc1nc(Cl)n(C(C)C)n1`, the call was inactive.

Consider `CCOP(=O)(OCC)Oc1nc(Cl)c(Cl)cc1Cl`, for which the result was inactive.

Turning to `CC(C)NC(=O)N1CC(=O)N(c2cc(Cl)cc(Cl)c2)C1=O`, the outcome was inactive.

For the compound `CCOC(=O)C(C)OC(=O)c1cc(Oc2ccc(C(F)(F)F)cc2Cl)ccc1[N+](=O)[O-]` (stereo not given), the result was inactive.

`CCNC(=O)NC(=O)C(C#N)=NOC`: the call was inactive.

Take `COC(=O)NC(=S)Nc1ccccc1NC(=S)NC(=O)OC`: the result was inactive.

As to `Cc1cnc(C2=NC(C)(C(C)C)C(=O)N2)c(C(=O)O)c1` (stereo not given), the outcome was inactive.

Regarding `CNC(=O)N(C)c1nnc(C(C)(C)C)s1`, the outcome was inactive.

`Nc1cnn(-c2ccccc2)c(=O)c1Cl`: the outcome was inactive.

On to `COCC(C)N(C(=O)CCl)c1c(C)csc1C` (stereo not given), for which the result was inactive.

As to `COP(=O)(OC)O/C(C)=C/C(=O)N(C)C`, the outcome was inactive.

Consider `CC(C)=CC1C(C(=O)OCc2coc(Cc3ccccc3)c2)C1(C)C` (stereo not given), for which the result was inactive.

`CC(C)Nc1nc(Cl)nc(NC(C)C)n1`: the compound was called inactive.

For the compound `CNC(=O)Oc1cccc2ccccc12`, the result was inactive.

`O=P(O)(O)CCCl`: the call was inactive.

Turning to `N#CN=C1SCCN1Cc1ccc(Cl)nc1`, the compound was called inactive.
